Measured values from the supplement of paper PMC10849652.
About 7,900 targets were measured; listed, in parts, are those with a hit and a random draw of the rest. About 0.6% of all pairs of compound and target were hits. Values without a mark were called inactive.

How the values were obtained:
Assay in all cases: log2 fold change, soluble protein after heating vs DMSO (PISA); higher = thermal stabilisation; K562 cells, 10 uM, 30 min; active = over 0.2 and 3.5 SD of the protein, either way, in both replicates (recomputed)
erlotinib = compound: C#Cc1cccc(Nc2ncnc3cc(OCCOC)c(OCCOC)cc23)c1 [erlotinib]
Summary of the method: (§1)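 Thermal stability values are relative to control samples and come from duplicates. They are expressed as log2 fold changes. For measurement, K562 cells (2×10^6 cells/mL) received 10 μM compound for 30 min, and aliquots were heated for 3 min over 48°C-58°C, pooled, and extracted at 4°C in PBS with 0.5% NP-40. Soluble protein, the supernatant after 21,000xg for 90 min, was quantified by TMTpro 16plex LC-MS/MS with equalised channel sums.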

[1] = compound: C/C(=N\NC(=O)C1=CC(=CC=C1)S(=O)(=O)N2CCOCC2)/C3=C(C=CC(=C3)Cl)O
Summary of the method: as §1

[2] = compound: C1=CC(=C(C=C1Cl)C2=NC3=NC=CN=C3C(=N2)NC4=CC=NC=C4)F
Summary of the method: as §1

[3] = compound: C1=CC(=CC=C1C2=NC3=C(N2)C=C(C=C3)C(=O)N)OC4=CC=C(C=C4)Cl
Summary of the method: as §1

[4] = compound: C1=CC2=C(C=CC(=C2)/C=C\3/C(=O)NC(=NCC4=CC=CS4)S3)N=C1
Summary of the method: as §1

[5] = compound: C1=CC2=NC=CN=C2C=C1/C=C/3\C(=O)NC(=O)S3
Summary of the method: as §1

[6] = compound: C1=CC=C(C=C1)C2=NC(=C(N2)C3=CC=NC=C3)C4=CC(=C(C=C4)Cl)O
Summary of the method: as §1

[7] = compound: C1=CC=C2C(=C1)C3=NNC4=CC=CC(=C43)C2=O
Summary of the method: as §1

[8] = compound: C1CCN(C1)C(=O)NC2=CC=CC(=C2)NC3=NC=C(C(=N3)NCCC4=CN=CN4)Br
Summary of the method: as §1

[9] = compound: C1CN(CCC1(CC2=CC=C(C=C2)Cl)N)C3=NC=NC4=C3C=CN4
Summary of the method: as §1

IRAK-1-4 Inhibitor I = compound: C1COCCN1CCN2C3=CC=CC=C3N=C2NC(=O)C4=CC(=CC=C4)[N+](=O)[O-] [IRAK-1-4 Inhibitor I]
Summary of the method: as §1

ibrutinib = compound: C=CC(=O)N1CCC[C@@H](n2nc(-c3ccc(Oc4ccccc4)cc3)c3c(N)ncnc32)C1 [ibrutinib]
Summary of the method: as §1

[10] = compound: CC(=O)c1cnc2ccc(-c3cc(Cl)c(O)c(Cl)c3)nc2c1N[C@H]1CC[C@H](CN(C)C)CC1
Summary of the method: as §1

ralimetinib = compound: CC(C)(C)Cn1c(N)nc2ccc(-c3[nH]c(C(C)(C)C)nc3-c3ccc(F)cc3)nc21 [ralimetinib]
Summary of the method: as §1

[11] = compound: CC(C)(O)CC(=O)NCCn1ccc2ncnc(Nc3ccc(Oc4cccc(C(F)(F)F)c4)c(Cl)c3)c21
Summary of the method: as §1

[12] = compound: CC(C)C1=C2N=C(C=C(N2N=C1)NCC3=CC=CC=C3)NCCCCCCN
Summary of the method: as §1

[13] = compound: CC(C)C[C@@H](C=O)NC(=O)[C@H](CC(C)C)NC(=O)[C@H](CC(C)C)NC(=O)OCc1ccccc1
Summary of the method: as §1

pinometostat = compound: CC(C)N(C[C@H]1O[C@@H](n2cnc3c(N)ncnc32)[C@H](O)[C@@H]1O)[C@H]1C[C@@H](CCc2nc3cc(C(C)(C)C)ccc3[nH]2)C1 [pinometostat]
Summary of the method: as §1

[14] = compound: CC1=C(C(CC(=O)N1)C2=CC=C(C=C2)C(F)(F)F)C(=O)NC3=C(C=C4C(=C3)C=NN4)F
Summary of the method: as §1

[15] = compound: CC1=C(C2=C(C=C1)C(=O)C3=CC=CC=C3N2CCCN)C
Summary of the method: as §1

Sequence of UniProt Q96BW9 (Q96BW9 whole entry, looked up): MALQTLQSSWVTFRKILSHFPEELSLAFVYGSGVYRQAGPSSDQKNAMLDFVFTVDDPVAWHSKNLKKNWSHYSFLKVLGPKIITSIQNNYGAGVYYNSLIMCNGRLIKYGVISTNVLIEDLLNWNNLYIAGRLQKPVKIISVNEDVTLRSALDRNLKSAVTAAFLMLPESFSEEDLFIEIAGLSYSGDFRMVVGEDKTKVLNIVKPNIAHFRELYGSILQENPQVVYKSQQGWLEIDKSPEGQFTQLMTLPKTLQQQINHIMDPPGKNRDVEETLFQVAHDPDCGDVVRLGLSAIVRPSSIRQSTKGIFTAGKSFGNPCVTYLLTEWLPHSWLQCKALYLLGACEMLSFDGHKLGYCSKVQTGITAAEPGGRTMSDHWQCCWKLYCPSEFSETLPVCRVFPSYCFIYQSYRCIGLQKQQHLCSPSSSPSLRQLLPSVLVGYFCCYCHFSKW
Sequence of UniProt Q7L7X3 (Q7L7X3 whole entry, looked up): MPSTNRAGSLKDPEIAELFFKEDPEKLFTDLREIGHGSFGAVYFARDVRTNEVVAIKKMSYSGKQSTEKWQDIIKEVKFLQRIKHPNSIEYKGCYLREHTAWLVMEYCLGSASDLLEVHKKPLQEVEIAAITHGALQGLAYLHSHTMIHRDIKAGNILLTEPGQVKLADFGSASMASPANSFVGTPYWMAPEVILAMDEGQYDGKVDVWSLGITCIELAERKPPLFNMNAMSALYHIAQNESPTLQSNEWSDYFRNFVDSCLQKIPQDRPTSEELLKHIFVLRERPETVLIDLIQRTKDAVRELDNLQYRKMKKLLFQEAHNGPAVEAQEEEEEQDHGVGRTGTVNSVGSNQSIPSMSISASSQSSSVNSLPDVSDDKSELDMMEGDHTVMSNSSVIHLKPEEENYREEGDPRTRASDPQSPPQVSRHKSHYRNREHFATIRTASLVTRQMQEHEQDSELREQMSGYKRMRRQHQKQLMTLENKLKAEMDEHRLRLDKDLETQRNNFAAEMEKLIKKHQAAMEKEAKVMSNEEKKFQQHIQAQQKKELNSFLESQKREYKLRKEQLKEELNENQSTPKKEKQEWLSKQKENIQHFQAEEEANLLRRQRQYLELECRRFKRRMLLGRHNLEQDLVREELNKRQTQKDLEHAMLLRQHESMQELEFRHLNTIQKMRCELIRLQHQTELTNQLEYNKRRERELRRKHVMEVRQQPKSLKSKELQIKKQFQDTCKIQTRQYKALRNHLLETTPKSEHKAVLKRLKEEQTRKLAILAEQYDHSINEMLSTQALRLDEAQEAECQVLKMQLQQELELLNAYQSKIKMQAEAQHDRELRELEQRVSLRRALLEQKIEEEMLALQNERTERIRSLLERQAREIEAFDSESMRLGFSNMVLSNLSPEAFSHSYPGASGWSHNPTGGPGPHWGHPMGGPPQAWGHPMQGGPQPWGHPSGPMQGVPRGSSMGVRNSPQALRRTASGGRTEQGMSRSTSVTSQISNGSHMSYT
Sequence of UniProt Q86VP1 (Q86VP1 whole entry, looked up): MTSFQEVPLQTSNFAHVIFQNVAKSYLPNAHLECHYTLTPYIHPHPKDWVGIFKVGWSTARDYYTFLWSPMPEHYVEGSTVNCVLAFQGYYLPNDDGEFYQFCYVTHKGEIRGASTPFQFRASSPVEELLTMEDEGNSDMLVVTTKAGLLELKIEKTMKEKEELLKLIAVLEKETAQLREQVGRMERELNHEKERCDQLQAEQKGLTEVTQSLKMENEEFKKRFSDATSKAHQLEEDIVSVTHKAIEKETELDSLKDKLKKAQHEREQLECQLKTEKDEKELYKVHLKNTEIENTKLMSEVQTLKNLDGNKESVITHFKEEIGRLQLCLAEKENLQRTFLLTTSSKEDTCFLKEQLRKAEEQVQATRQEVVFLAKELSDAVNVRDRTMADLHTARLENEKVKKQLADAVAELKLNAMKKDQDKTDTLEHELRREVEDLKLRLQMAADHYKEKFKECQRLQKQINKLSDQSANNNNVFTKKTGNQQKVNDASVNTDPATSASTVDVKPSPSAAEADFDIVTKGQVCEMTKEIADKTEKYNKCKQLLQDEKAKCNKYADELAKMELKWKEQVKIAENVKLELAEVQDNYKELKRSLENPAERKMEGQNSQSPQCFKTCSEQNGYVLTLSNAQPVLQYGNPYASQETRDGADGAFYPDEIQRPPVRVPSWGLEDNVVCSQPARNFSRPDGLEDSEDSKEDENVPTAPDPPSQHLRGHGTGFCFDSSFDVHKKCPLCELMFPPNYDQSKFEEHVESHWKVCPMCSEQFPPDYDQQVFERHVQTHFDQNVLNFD
Sequence of UniProt Q9Y5B9 (Q9Y5B9 whole entry, looked up): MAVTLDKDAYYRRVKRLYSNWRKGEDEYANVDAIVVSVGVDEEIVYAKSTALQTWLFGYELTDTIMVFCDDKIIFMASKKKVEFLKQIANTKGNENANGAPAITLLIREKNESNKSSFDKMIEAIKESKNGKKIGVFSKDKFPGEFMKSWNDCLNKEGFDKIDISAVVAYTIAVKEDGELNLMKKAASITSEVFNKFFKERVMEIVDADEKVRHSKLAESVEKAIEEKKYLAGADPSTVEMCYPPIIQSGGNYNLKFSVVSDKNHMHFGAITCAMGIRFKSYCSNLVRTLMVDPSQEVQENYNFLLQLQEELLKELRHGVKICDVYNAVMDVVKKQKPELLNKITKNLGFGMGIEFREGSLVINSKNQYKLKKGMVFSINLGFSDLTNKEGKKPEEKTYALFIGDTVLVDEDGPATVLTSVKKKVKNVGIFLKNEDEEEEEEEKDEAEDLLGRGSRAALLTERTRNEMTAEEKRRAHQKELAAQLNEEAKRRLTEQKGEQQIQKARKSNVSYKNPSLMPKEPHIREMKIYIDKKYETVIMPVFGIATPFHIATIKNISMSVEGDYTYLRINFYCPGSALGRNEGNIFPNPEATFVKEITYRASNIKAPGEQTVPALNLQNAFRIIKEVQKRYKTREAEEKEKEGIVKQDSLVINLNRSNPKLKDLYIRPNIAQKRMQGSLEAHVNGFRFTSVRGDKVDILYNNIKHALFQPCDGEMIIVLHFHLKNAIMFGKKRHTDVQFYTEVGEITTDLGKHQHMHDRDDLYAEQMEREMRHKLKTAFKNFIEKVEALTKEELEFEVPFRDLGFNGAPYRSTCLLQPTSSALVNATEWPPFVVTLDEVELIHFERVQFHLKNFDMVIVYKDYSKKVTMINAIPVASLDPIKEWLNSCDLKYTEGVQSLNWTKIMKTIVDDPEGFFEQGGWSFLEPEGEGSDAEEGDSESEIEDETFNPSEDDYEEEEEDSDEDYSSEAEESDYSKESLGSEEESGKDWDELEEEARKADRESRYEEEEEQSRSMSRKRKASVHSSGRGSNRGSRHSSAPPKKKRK
Sequence of UniProt Q9NXE4 (Q9NXE4 whole entry, looked up): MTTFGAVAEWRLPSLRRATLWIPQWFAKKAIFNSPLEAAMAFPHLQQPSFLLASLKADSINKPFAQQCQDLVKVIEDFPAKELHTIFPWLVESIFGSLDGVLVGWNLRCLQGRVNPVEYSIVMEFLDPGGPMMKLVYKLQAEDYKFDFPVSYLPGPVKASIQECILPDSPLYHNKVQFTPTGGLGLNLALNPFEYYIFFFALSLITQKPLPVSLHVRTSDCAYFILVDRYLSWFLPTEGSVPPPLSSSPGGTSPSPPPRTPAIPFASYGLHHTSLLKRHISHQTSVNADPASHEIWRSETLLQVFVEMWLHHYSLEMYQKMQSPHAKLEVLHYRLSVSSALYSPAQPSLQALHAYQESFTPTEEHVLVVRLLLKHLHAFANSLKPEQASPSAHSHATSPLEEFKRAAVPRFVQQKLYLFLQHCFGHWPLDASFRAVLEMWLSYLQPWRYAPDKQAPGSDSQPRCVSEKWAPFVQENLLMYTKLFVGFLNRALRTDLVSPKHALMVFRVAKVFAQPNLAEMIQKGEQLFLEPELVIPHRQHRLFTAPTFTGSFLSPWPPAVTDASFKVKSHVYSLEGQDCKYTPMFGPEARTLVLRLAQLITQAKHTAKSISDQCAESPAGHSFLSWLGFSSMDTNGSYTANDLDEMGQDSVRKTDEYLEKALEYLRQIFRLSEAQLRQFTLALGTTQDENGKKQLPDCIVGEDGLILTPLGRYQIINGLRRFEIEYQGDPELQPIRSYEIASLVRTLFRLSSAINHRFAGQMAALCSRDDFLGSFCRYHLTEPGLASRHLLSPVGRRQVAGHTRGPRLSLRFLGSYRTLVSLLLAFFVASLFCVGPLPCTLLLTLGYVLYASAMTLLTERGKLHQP
Sequence of UniProt P08579 (P08579 whole entry, looked up): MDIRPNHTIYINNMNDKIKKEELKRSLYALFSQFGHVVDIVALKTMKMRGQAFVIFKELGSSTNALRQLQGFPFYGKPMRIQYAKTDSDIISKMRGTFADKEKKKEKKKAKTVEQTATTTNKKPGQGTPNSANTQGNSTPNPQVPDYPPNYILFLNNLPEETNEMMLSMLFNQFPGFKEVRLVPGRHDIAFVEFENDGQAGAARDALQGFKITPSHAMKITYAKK
Sequence of UniProt Q96DW6 (Q96DW6 whole entry, looked up): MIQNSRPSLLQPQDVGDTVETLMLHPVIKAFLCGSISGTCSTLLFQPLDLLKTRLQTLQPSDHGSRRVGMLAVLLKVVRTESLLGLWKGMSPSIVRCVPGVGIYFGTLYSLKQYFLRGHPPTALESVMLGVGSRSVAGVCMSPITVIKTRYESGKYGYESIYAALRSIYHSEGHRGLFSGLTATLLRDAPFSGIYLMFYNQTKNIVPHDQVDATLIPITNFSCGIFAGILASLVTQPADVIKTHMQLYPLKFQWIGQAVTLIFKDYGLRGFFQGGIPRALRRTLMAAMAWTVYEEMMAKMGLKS
Sequence of UniProt O95149 (O95149 whole entry, looked up): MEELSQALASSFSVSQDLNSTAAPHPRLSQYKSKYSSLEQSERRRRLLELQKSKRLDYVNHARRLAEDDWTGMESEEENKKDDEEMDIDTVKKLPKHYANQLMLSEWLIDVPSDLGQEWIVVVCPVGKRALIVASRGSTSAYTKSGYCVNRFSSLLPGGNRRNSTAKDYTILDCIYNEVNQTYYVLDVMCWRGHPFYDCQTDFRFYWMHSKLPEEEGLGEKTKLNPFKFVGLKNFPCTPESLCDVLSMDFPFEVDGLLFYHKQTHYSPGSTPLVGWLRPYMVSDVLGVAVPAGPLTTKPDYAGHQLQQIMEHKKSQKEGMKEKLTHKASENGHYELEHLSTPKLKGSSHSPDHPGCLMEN

Target	log2 fold change (erlotinib)	log2 fold change [1]	log2 fold change [2]	log2 fold change [3]	log2 fold change [4]	log2 fold change [5]	log2 fold change [6]	log2 fold change [7]	log2 fold change [8]	log2 fold change [9]	log2 fold change (IRAK-1-4 Inhibitor I)	log2 fold change (ibrutinib)	log2 fold change [10]	log2 fold change (ralimetinib)	log2 fold change [11]	log2 fold change [12]	log2 fold change [13]	log2 fold change (pinometostat)	log2 fold change [14]	log2 fold change [15]
SYMPK (UniProt Q92797)	-0.005	0.179	0.005	-0.114	0.189	0.033	0.093	-0.065	-0.101	0.04	-0.029	-0.087	-0.057	0.099	-0.296	-0.026	-0.061	-0.115	0.078	-0.033
SPPL2B (UniProt Q8TCT7)	0.021	-0.112	-0.039	0.044	0.081	0.048	0.003	-0.072	-0.041	0.038	-0.004	0.013	-0.039	0.041	0.179	-0.086	0.101	-0.032	0.049	0.02
TBK1 (UniProt Q9UHD2)	-0.042	0.009	0.003	-0.048	0.044	0.026	-0.082	0.009	0.029	-0.105	-0.046	-0.019	-0.162	0.024	-0.067	-0.208	0.046	0.087	0.028	-0.091
SMPD4 isoform 4 (UniProt Q9NXE4)	0.073	0.064	-0.034	0.005	0.098	0.158	-0.021	-0.076	0.023	-0.011	-0.034	-0.044	0.12	-0.072	-0.095	-0.279 (active)	0.005	-0.002	-0.019	0.038
STAT3 (UniProt P40763)	-0.023	0.147	0.026	0.007	0.031	0.031	0.011	-0.001	-0.01	-0.036	-0.038	-0.044	0.009	-0.001	-0.08	-0.261 (active)	0.024	0	-0.05	-0.057
SNX3 (UniProt O60493)	0.129	0.074	-0.056	-0.052	0.078	-0.058	0.123	-0.136	0.026	-0.068	-0.049	0.011	-0.028	-0.059	-0.104	-0.187	0.084	0.073	-0.022	0.053
TAMM41 isoform 3 (UniProt Q96BW9)	0.047	0.03	0.058	-0.007	0.061	0.009	0.045	0.007	-0.007	0.056	0.075	0.022	-0.061	-0.04	-0.172	-0.214	0.043	0.015	0.013	0.169
SNRPB2 (UniProt P08579)	-0.032	-0.056	-0.01	-0.019	-0.034	0.042	-0.054	-0.015	0.057	-0.026	0.067	0.074	0.089	-0.015	0.037	0.213 (active)	0.037	0	-0.012	0.036
TAX1BP1 (UniProt Q86VP1)	-0.079	-0.005	0.007	0.044	0.035	0.037	-0.044	-0.006	-0.015	-0.027	-0.015	-0.007	-0.195	0.066	-0.008	-0.124	0.076	0.088	0.075	-0.006
SULT1A1 (UniProt P50225)	-0.003	0.009	0.109	0.381	0.375 (active)	0.031	0.008	0.396 (active)	-0.111	0.012	-0.077	0.044	-0.099	-0.029	-0.104	-0.104	-0.056	0.001	0.014	0.048
SLC25A38 (UniProt Q96DW6)	0.007	-0.001	-0.023	-0.036	0.129	0.054	0.023	0.005	-0.005	0.055	0.005	-0.001	0.003	-0.053	0.035	0.049	-0.018	-0.03	0.012	0.01
THADA (UniProt Q6YHU6)	0.039	0.068	0.03	0.035	0.071	0.007	0.029	-0.002	-0.011	-0.006	0.007	-0.026	-0.062	0.053	-0.166	-0.225	-0.071	0.016	-0.05	-0.047
TAOK1 (UniProt Q7L7X3)	0.006	0.045	-0.027	0.09	-0.033	0.009	-0.009	-0.007	-0.005	-0.01	0.011	-0.057	-0.827 (active)	0.062	0.009	-0.031	0.018	-0.052	0.011	0.05
SNRPD3 (UniProt P62318)	-0.019	-0.02	-0.04	-0.038	0.012	0.079	-0.113	-0.076	0.068	-0.012	0.002	-0.006	0.067	-0.022	0.208	0.162	0.017	0.027	-0.008	0.022
SUPT16H (UniProt Q9Y5B9)	0.177	0.25	0.091	-0.012	0.155	0	0.064	0.098	-0.098	-0.011	-0.155	-0.139	-0.259	-0.059	-0.174	-0.26	0.083	0.044	-0.015	-1.34 (active)
SNUPN (UniProt O95149)	-0.091	0.032	0.136	-0.019	0.069	0.037	-0.085	-0.053	0.024	-0.061	0.037	-0.039	-0.089	-0.026	-0.045	-0.034	0.037	0.07	-0.002	-0.184
